Whole data set: some 8,300 sequences, median “log2 fold change of degron read counts, EGFP-low vs EGFP+ sorted cells (limma voom), compound-induced degradation” near -1.1, cut for the highest 2% near 3.2. Only a selection was taken, and the highest values are over-represented in it overall.
T1: CRBN, Q96SW2
T1 chain: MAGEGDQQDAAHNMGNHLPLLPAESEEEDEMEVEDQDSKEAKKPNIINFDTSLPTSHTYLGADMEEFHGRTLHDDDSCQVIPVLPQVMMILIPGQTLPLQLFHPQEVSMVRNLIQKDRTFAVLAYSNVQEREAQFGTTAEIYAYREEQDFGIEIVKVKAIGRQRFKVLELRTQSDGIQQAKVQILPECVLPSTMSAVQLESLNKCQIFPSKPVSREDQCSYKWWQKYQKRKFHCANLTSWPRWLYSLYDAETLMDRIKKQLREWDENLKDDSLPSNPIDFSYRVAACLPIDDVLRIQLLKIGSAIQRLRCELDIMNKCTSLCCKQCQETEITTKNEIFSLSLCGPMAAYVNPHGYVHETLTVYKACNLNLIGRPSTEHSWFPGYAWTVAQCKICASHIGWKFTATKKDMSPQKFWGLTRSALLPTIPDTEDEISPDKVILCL


Target: T1, CRBN, Q96SW2
Assay: log2 fold change of degron read counts, EGFP-low vs EGFP+ sorted cells (limma voom), compound-induced degradation; higher = more compound-induced degradation of the degron-EGFP fusion; degrons are variants of IKZF1/3 zinc finger 2; compound dose not given here
Settings: Jurkat, 18 h
[1] = compound: compound 19 (5-tert-butyl-thalidomide)
[2] = compound: compound 22 (5-morpholino-thalidomide)
[3] = compound: compound 33 (diphenyl IMiD analogue)
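Also: pooled lentiviral library of zinc finger degron-EGFP fusions in mCherry-positive Jurkat cells, FACS-sorted after compound exposure, with degron abundance counted by next-generation sequencing.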

Sequence	log2 fold change of degron read counts [1]	log2 fold change of degron read counts [2]	log2 fold change of degron read counts [3]	log2 fold change of degron read counts (compound: thalidomide)
FICNQCGRSFTQKGNLLRHIKL [46F_47I_49N_50Q_52G_53R_54S_55F_67L_, Q9UKT9]	-3.32	-3.15	-3.35	-3.61
FACEQCGAKFTQKGNLLRHIKL [46F_47A_49E_50Q_52G_53A_54K_55F_67L_, Q9UKT9]	1.9	-1.51	-3.24	-1.44
LTCEICGFECTQKGNLLRHIKL [46L_47T_49E_50I_52G_53F_54E_55C_67L_, Q9UKT9]	-0.328	0.102	-0.375	0.759
FSCPICGHVFTQKGNLLRHIKL [46F_47S_49P_50I_52G_53H_54V_55F_67L_, Q9UKT9]	-2.55	-2.29	-1.52	-1.64
FLCDVCGAKFTQKGNLLRHIKL [46F_47L_49D_50V_52G_53A_54K_55F_67L_, Q9UKT9]	-1.99	-3.99	-1.78	-0.928
FLCEICGHCFTQKGNLLRHIKL [46F_47L_49E_50I_52G_53H_54C_55F_67L_, Q9UKT9]	-3.3	-3.75	-3.16	-2.4
FMCEICGHTFTQKGNLLRHIKL [46F_47M_49E_50I_52G_53H_54T_55F_67L_, Q9UKT9]	-3.32	-4.22	-2.78	-3.14
LICPICGFRCTQKGNLLRHIKL [46L_47I_49P_50I_52G_53F_54R_55C_67L_, Q9UKT9]	0.753	2.24	1.19	2.84
LACPICGFNCTQKGNLLRHIKL [46L_47A_49P_50I_52G_53F_54N_55C_67L_, Q9UKT9]	2.23	1.61	1.93	1.49
LGCPICGFRCTQKGNLLRHIKL [46L_47G_49P_50I_52G_53F_54R_55C_67L_, Q9UKT9]	3.17	2.04	0.549	1.14
LDCPICGFNCTQKGNLLRHIKL [46L_47D_49P_50I_52G_53F_54N_55C_67L_, Q9UKT9]	-0.713	-1.04	-0.142	0.706
LWCPICGFNCTQKGNLLRHIKL [46L_47W_49P_50I_52G_53F_54N_55C_67L_, Q9UKT9]	2.43	3.5	2.36	1.53
LWCPICGFRCTQKGNLLRHIKL [46L_47W_49P_50I_52G_53F_54R_55C_67L_, Q9UKT9]	3.02	3.7	2.31	2.05
FRCPICGAIFTQKGNLLRHIKL [46F_47R_49P_50I_52G_53A_54I_55F_67L_, Q9UKT9]	-1.29	-0.543	0.89	1.18
FTCEQCGAQFTQKGNLLRHIKL [46F_47T_49E_50Q_52G_53A_54Q_55F_67L_, Q9UKT9]	-2.06	-1.12	0.532	-0.012
FFCPICGHVFTQKGNLLRHIKL [46F_47F_49P_50I_52G_53H_54V_55F_67L_, Q9UKT9]	-0.996	-1.35	-1.19	-1.12
FACPICGHTFTQKGNLLRHIKL [46F_47A_49P_50I_52G_53H_54T_55F_67L_, Q9UKT9]	-2.03	-2.66	-2.44	-2.56
FKCNVCGAVFTQKGNLLRHIKL [46F_47K_49N_50V_52G_53A_54V_55F_67L_, Q9UKT9]	-2.44	-2.91	-3.25	-2
FWCEICGAHFTQKGNLLRHIKL [46F_47W_49E_50I_52G_53A_54H_55F_67L_, Q9UKT9]	3.45	3.78	2.18	1.05
FTCEICGAHFTQKGNLLRHIKL [46F_47T_49E_50I_52G_53A_54H_55F_67L_, Q9UKT9]	0.467	0.746	1.69	2.11
FACEICGAHFTQKGNLLRHIKL [46F_47A_49E_50I_52G_53A_54H_55F_67L_, Q9UKT9]	3.32	1.02	0.285	-0.547
FNCEICGAHFTQKGNLLRHIKL [46F_47N_49E_50I_52G_53A_54H_55F_67L_, Q9UKT9]	2.65	0.0954	-0.0262	-0.422
FQCEICGAHFTQKGNLLRHIKL [46F_47Q_49E_50I_52G_53A_54H_55F_67L_, Q9UKT9]	-0.0399	0.799	0.886	3.17
FMCEICGAHFTQKGNLLRHIKL [46F_47M_49E_50I_52G_53A_54H_55F_67L_, Q9UKT9]	-0.196	-0.917	1.94	0.547
FICEICGAHFTQKGNLLRHIKL [46F_47I_49E_50I_52G_53A_54H_55F_67L_, Q9UKT9]	-0.091	1.87	1.79	2.1
FLCEICGAHFTQKGNLLRHIKL [46F_47L_49E_50I_52G_53A_54H_55F_67L_, Q9UKT9]	0.729	-1.66	0.445	0.792
FECEICGAHFTQKGNLLRHIKL [46F_47E_49E_50I_52G_53A_54H_55F_67L_, Q9UKT9]	-0.919	-2.34	1.1	1.26
FYCEICGAHFTQKGNLLRHIKL [46F_47Y_49E_50I_52G_53A_54H_55F_67L_, Q9UKT9]	3.61	3.49	2.57	1.24
FFCEICGAHFTQKGNLLRHIKL [46F_47F_49E_50I_52G_53A_54H_55F_67L_, Q9UKT9]	3.34	3.33	2.07	1
FCCEICGAHFTQKGNLLRHIKL [46F_47C_49E_50I_52G_53A_54H_55F_67L_, Q9UKT9]	2.06	0.682	1.31	1.03

— the supplement of paper PMC12645437, “Orthogonal IMiD-Degron Pairs Induce Selective Protein Degradation in Cells” (ACS Chemical Biology, 2025)
